The assay in a line: yeast superoxide dye artefact check – S. cerevisiae BY4741, flow cytometry, artefact control for yeast caloric restriction mimetic project (AID 435000).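 Note: percent of the mean fluorescence averaged over all compound wells on the plate; lower means stronger quenching of DHE signal or ROS scavenging.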 As to conditions: S. cerevisiae BY4741, DHE fluorescence, at 10 µM, hits give low values.

The structures appear in SMILES notation. The list shows a part of the results. Unmarked numbers belong to inactive results.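 Rule for the calls: active = fluorescence response below 15%; inactive = the rest.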

On to `CN1CCN(C(=S)SCC(=O)Nc2ccc(Cl)cc2C(=O)c2ccccc2)CC1`, for which the fluorescence response was 104%.
For the compound `C[C@]12CCC3C(CC[C@H]4C[C@@H](O)CC[C@]34C)C1C[C@@H](O)[C@H]2O` (some centres not stated), the fluorescence response was 99%.

These data come from PubChem BioAssay AID435000 (NMMLSC, 2010).
